# Compounds without any hit were thinned out: in the full panel of roughly 83,000, 20% have a hit.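 A percent growth of 40 corresponds to 60% growth inhibition; 0 means no net growth; -100 means all cells died. Active threshold: below 10.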 Unmarked numbers belong to inactive results. The source made the active and inactive calls.
# Tested on: MDA-MB-468 breast
# Assay: NCI-60 one-dose screen, 48 h (100 = growth as untreated, 0 = no growth, -100 = all killed)
# Settings: 10 µM unless noted
row,Compound,growth
1,CC(C)(C)c1ccc(C(=O)Nc2sc3c(c2C(N)=O)CCC(=O)C3)cc1,-54.7% (active)
2,Cc1cccc2c(=O)c3c(sc12)c(NCCCNCCO)nc1ccccc13,16.3%
3,Cc1cccc(Cc2cnc(NC(=O)CCCOc3ccc(Cl)cc3)s2)c1,3.77% (active)
4,COC(=O)/C=C1/CCC2C3CCC4=CC(=O)C(Br)CC4(C)C3C(=O)CC12C (stereo not given),13.9%
5,CCC(C)/C(=C\C#N)NCCCN/C(=C/C#N)C(C)CC (stereo not given),108%
6,Oc1ccc(O)cc1,96.7%
7,COc1ccc(-c2cc(-c3cc(-c4ccc(OC)cc4)nc(N)n3)nc(N)n2)cc1,104%
8,COc1ccc(-c2nn(-c3ccccc3)cc2/C=C2\SC(=O)NC2=O)cc1,107%
9,COc1ccc(OC)c(Nc2nnc(-c3ccc(O)c(OC)c3)o2)c1,71.7%
10,C=C1C(=O)O[C@H]2[C@H]1CC/C(COC(=O)NCc1cc(OC)c(OC)c(OC)c1)=C\CC[C@@]1(C)O[C@@H]21,35.4%
11,COc1ccc(CN2c3ccccc3CCc3ccccc32)cc1F,4.48% (active)
12,CCc1c(C(=O)NCc2c(O)ccc3cccc(O)c23)[nH]c(C)c1C(C)=O,18.5%
13,COc1ccc(-c2noc(C(=O)O)c2-c2cc(OC)c(OC)c(OC)c2)cc1,24.7%
14,O=C(Nc1ccccc1CNc1nc(Nc2ccc(OCCN3CCCC3)cc2)ncc1Cl)NC1CCCCC1,89.4%
15,C#Cc1ccc(NC(=O)c2ccc(/C=C/C(=O)c3nccn3C)cc2)c(F)c1,32.3%
16,CCCCCc1c(C)[nH]c(/C=C2\N=C(c3ccc[nH]3)C=C2OCc2ccccc2)c1C,-51.6% [100 µM] (active)
17,CC(=O)n1nc(C(=O)OC(C)(C)c2ccccc2)c2ccccc21,93.3%
18,CN1CCN(Cc2ccc(NC(=O)c3cncc(C#Cc4ccc(N)nc4)c3)cc2C(F)(F)F)CC1,-8.99% (active)
19,CCN1C2CCC1/C(=C\c1ccc(F)cc1)C(=O)/C2=C/c1ccc(F)cc1,11.1%
20,O=[N+]([O-])c1ccccc1/C=N\NC(=S)N/N=C/c1ccccc1[N+](=O)[O-],30.7%

row,Compound,growth
1,O=C(Nc1ncc(Cc2ccccc2)s1)c1cc(-c2ccccc2)nc2ccccc12,103%
2,C=C(C)[C@@H]1CC[C@]2(CN)CC[C@]3(C)[C@H](CC[C@@H]4[C@@]5(C)CCC(N)[C@@](C)(CO)[C@@H]5CC[C@]43C)[C@@H]12 (stereo not given in full),-86.6% (active)
3,COc1ccc(C2=NN(C(=O)c3cc(OC)c(OC)c(OC)c3)C(c3ccc(Cl)cc3)C2)cc1OC (stereo not given),9.76% (active)
4,O=C(N/N=C/c1c(Cl)cccc1Cl)c1cccnc1Nc1cccc(C(F)(F)F)c1,26.6%
5,CC(C)(C)c1ccc(/C=C/C(=O)Nc2ccc(O)cc2)cc1,92.2%
6,O=C(Nc1cccc(C2=NCCN2)c1)c1ccc(-c2ccc(C(=O)Nc3cccc(C4=NCCN4)c3)cc2)cc1,62%
7,CCCCCCNC(=O)Oc1ccc(/C(=C(/C)c2ccc(OC)cc2)c2ccc(OCCN3CCCC3)cc2)cc1,87.1%
8,CC(=O)ON1CCCC(P(=O)(OCOC(=O)C(C)(C)C)OCOC(=O)C(C)(C)C)C1=O (stereo not given),-21.2% (active)
9,O=C(OCCCCOC(=O)n1cnc2ccccc21)n1cnc2ccccc21,112%
10,CCCOC(=O)c1ccc2c(c1)[N+](=O)C(C(=O)c1ccccc1)=C(C(F)(F)F)[N+]2=O,-81.4% (active)
11,COc1ccc(-c2cn[nH]c2-c2cc(OC)c3c(c2)OCO3)cc1,36.1%
12,Brc1cc(-c2cc(-c3ccc4c(c3)OC=CO4)[nH]n2)cs1,30%
13,CCOC(=O)CSCCC#N,109%
14,COc1ccc(OC)c(C2OC(c3ccc4ccccc4c3O)=NN2C(C)=O)c1 (stereo not given),53.9%
15,CN(C)C(=S)N=Nc1c(O)[nH]c2ccccc12,-2.36% (active)
16,CCCCCN1C=C/C(=C\C(=O)N(C)c2ccc(OC(F)(F)F)cc2)c2ccccc21,80.4%
17,CCc1cccc(Sc2cc(C(=O)N3Cc4ccc(OCCN(C)C)cc4C3)ccc2O)c1,30.6%
18,CCCCCCCCOC(=O)c1ccccn1,107%
19,Oc1c(I)cc(I)cc1CNCc1ccccn1,29.3%
20,N[C@@H]1CCC[C@H]1NCCCCN1C(=O)c2cccc3cccc(c23)C1=O,53.9%
